Experimental data published in PubChem BioAssay (EPA / NIEHS).
The source made the active and inactive calls. The calls were made as follows: active = hit-call score of the fitted dose curve at least 0.9, where 1 is the maximum; inactive = score below 0.9.

Assay: APR_HepG2_MitoticArrest_1hr: Apredica 1-hour HepG2 Assay for Mitotic Arrest (AID 2282672)
Conditions: high-content imaging, actives raise or lower the signal
Procedure: APR_HepG2_1hr is a cell-based, multiplexed-readout assay that uses HepG2, a human liver cell line, with measurements taken at 1 hour after chemical dosing in a 384-well plate.APR_HepG2_MitoticArrest_1hr is one of 10 assay component(s) measured or calculated from the APR_HepG2_1hr assay. It is designed to make measurements of cell phenotype, a form of morphology reporter, as detected with fluorescence intensity signals by HCS Fluorescent Imaging technology.Data from the assay component APR_HepG2_MitoticArrest_1hr was analyzed into 1 assay endpoint. This assay endpoint, APR_HepG2_MitoticArrest_1hr, was analyzed with bidirectional fitting relative to DMSO as the negative control and baseline of activity. Using a type of morphology reporter, measures of protein for gain or loss-of-signal activity can be used to understand the signaling at the pathway-level as they relate to the gene . Furthermore, this assay endpoint can be referred to as a primary readout, because this assay has produced multiple assay endpoints where this one serves a signaling function. To generalize the intended target to other relatable targets, this assay endpoint is annotated to the cell cycle intended target family, where the subfamily is arrest.
Cells were treated with dimethyl sulfoxide (DMSO) as a solvent control at a final concentration of 0.5% v/v or with compounds in DMSO with a resulting final DMSO concentration of 0.5% v/v. Compound treatment was done at concentrations of 0.39, 0.78, 1.56, 3.12, 6.24, 12.5, 25, 50, 100, and 200 uM in duplicate on each plate. Cells were treated with compounds for 1, 24, or 72 hr. Carbonyl […] m-chloro-phenylhydrazone (CCCP) and taxol were used as positive controls for mitochondrial function and cytoskeletal stability, respectively; DMSO served as the negative control for this experiment. Cells were fixed by the direct addition of 50 uL formaldehyde in Hank's Balanced Salt Solution (HBSS) to a final concentration of 3.7%. After incubation in the fixation medium for 30 min at room temperature (293-298 K), cells were rinsed twice with HBSS and treated with cell permeabilization buffer (16 uL of 0.5% Triton X-100) for 10 min at room temperature (293-298 K) before labeling. For mitochondrial membrane potential and mitochondrial measurements, pre-fixed cells were incubated with 50 uL of MitoTracker Red CMXRos (Invitrogen) at a concentration of 250 nM for 30 min before fixation. In the remaining cases, post-fixed cells were labeled by incubation with a multiplexed mixture of primary antibodies in HBSS for 60 min at room temperature (293-298 K) to detect immunoreactivity of c-Jun (1:500), phospho-histone H3 (1:100), phospho-histone H2A.x (1:200), p53 (1:400), alpha-tubulin (1:200) and Hoechst 33342 (2 ug/mL). Cells were labeled for multiplexed imaging on two separate plates: a) Hoechst 33342, MitoTracker Red, phospho-histone H3, and alpha-tubulin, and b) Hoechst 33342, phospho-histone H2A.x, and c-Jun. A final rinse with HBSS (50 uL) was performed before analysis. The primary and secondary antibodies for the proteins were phospho-histone H3 (rabbit anti-phospho-histone H3 and FITC-donkey anti-rabbit IgG), phospho-histone H2A.x (mouse anti-phospho-histone H2A.x and FITC-donkey anti-mouse IgG), c-Jun (rabbit anti-phospho-c-Jun and Cy3-donkey anti-rabbit IgG), p53 (sheep anti-p53 and Cy5-donkey anti-sheep IgG), alpha-tubulin (mouse anti-alpha-tubulin and Cy5-donkey anti-mouse IgG). These antibodies are available as the CellCiphr HepG2 assay kit (Millipore).Digital images of each well were captured using a Cellomics ArrayScan VTI (Thermo Scientific Cellomics) (0.8 NA objective, 0.63x optical coupler, and XF-93 filter set) at 20x magnification. The images were acquired using the autofocus feature of the ArrayScan instrument, which entails the following steps. First, the camera focuses on channel 1 (Hoechst 33342), where nuclei are identified. Second, a Z offset of 1 um is used for capturing mitochondria (MitoTracker Red). […]

Structure (SMILES) | outcome
CCN(CC)C(=O)C(C)Oc1cccc2ccccc12 (stereo not given) | inactive
CC(C)N1C(=O)N(c2ccccc2)CSC1=NC(C)(C)C | inactive
Clc1nc(Cl)nc(Nc2ccccc2Cl)n1 | inactive
CCC(C)n1c(=O)[nH]c(C)c(Br)c1=O (stereo not given) | inactive
Cc1cnc(C2=NC(C)(C(C)C)C(=O)N2)c(C(=O)O)c1 (stereo not given) | inactive
CCSC(=O)N1CCCCCC1 | inactive
Nc1c(Cl)c(F)nc(OCC(=O)O)c1Cl | inactive
O=C(O)c1c(Cl)ccc2cc(Cl)cnc12 | inactive
Cn1c(-c2ccccc2)cc(-c2ccccc2)[n+]1C | inactive
O=C1C2CC=CCC2C(=O)N1SC(Cl)(Cl)Cl (stereo not given) | inactive
CS(=O)(=O)c1cc(C(F)(F)F)ccc1C(=O)c1cnoc1C1CC1 | inactive
CC(C)Nc1nc(Cl)nc(NC(C)C)n1 | inactive
CNC(=O)N(C)c1nnc(C(C)(C)C)s1 | inactive
Cc1c(COC(=O)[C@@H]2[C@H](/C=C(\Cl)C(F)(F)F)C2(C)C)cccc1-c1ccccc1 | inactive
COCc1cnc(C2=NC(C)(C(C)C)C(=O)N2)c(C(=O)O)c1 (stereo not given) | inactive
CS(=O)(=O)c1ccc(C(=O)C2C(=O)CCCC2=O)c([N+](=O)[O-])c1 | inactive
CCOP(=O)(OCC)Oc1nc(Cl)c(Cl)cc1Cl | inactive
CNC(=O)Oc1cccc2ccccc12 | inactive
CCOP(=S)(OCC)Oc1nc(Cl)n(C(C)C)n1 | inactive
CCNC(=O)NC(=O)C(C#N)=NOC | inactive

Structure (SMILES) | outcome
O=c1n(Cl)c(=O)n(Cl)c(=O)n1Cl | inactive
CCN(CC)c1nc(C)cc(OP(=S)(OC)OC)n1 | inactive
N#Cc1c(Cl)cccc1Cl | inactive
CN/C(=N\[N+](=O)[O-])NCc1cnc(Cl)s1 | inactive
CC(C)C1(C)N=C(c2ncccc2C(=O)O)NC1=O (stereo not given) | inactive
CC(C)N1C(=O)c2ccccc2NS1(=O)=O | inactive
Clc1cccc(C(Cl)(Cl)Cl)n1 | inactive
CO/N=C(/C1=NOCCO1)c1ccccc1Oc1ncnc(Oc2ccccc2Cl)c1F | inactive
CCCCC(O)(Cn1cncn1)c1ccc(Cl)cc1Cl (stereo not given) | inactive
CC1(C)CCC(=Cc2ccc(Cl)cc2)C1(O)Cn1cncn1 (stereo not given) | inactive
COC(=O)NC(=S)Nc1ccccc1NC(=S)NC(=O)OC | inactive
CCOc1cc(C(C)(C)C)ccc1C1COC(c2c(F)cccc2F)=N1 (stereo not given) | inactive
C=C(C)CN(CC)c1c([N+](=O)[O-])cc(C(F)(F)F)cc1[N+](=O)[O-] | inactive
CCOc1nc(C(Cl)(Cl)Cl)ns1 | inactive
COP(=S)(OC)Oc1ccc([N+](=O)[O-])c(C)c1 | inactive
CC(C)Oc1cccc(NC(=O)c2ccccc2C(F)(F)F)c1 | inactive
COc1ccc(-c2ccccc2)cc1NNC(=O)OC(C)C | inactive
CC1(C)CON(Cc2ccccc2Cl)C1=O | inactive
COP(=S)(OC)SCn1nnc2ccccc2c1=O | inactive
CCCC(=NOCC)C1=C(O)CC(CC(C)SCC)CC1=O (stereo not given) | inactive
